# According to PubChem BioAssay (NCI):
# This is part of a sample that, as a whole, favours compounds with a hit. Of some 83,000 tested, about 20% had one in any assay.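 Each cell line was grown in a 96-well plate and treated with one concentration of compound for 48 hours. Values below 10 were considered active.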 A number with no mark means an inactive call. Calls of active or inactive are those of the source.
# System: KM12 colon
# Test: NCI-60 one-dose screen, 48 h (100 = growth as untreated, 0 = no growth, -100 = all killed)
# Details: 10 µM unless noted
row,Compound,growth
1,NN1C(=O)CSC1=S,106%
2,CC12O[C@H](C[C@@H](OC(=O)CCC(=O)O)[C@H]1O)n1c3ccccc3c3c4c(c5c6ccccc6n2c5c31)C(=O)NC4=O,15.4%
3,C=C1[C@@H](O)C[C@H]2C(C)(C)C[C@H](Cl)C[C@]2(C)[C@H]1C[C@H](O)[C@H]1CC(=O)NC1=O,-18% (active)
4,COC(=O)[C@H](Cc1ccccc1)NC(=O)[C@@H](OC)[C@@H]1Cc2cc3cc(OC4CC(OC5CC(O)C(O)C(C)O5)C(O)C(C)O4)c(C)c(O)c3c(O)c2C(=O)[C@H]1OC1CC(OC2CC(OC3CC(C)(O)C(O)C(C)O3)C(O)C(C)O2)C(O)C(C)O1 (stereo partly specified),-5.45% (active)
5,CCOC(=O)C1=C(C)N=C2Sc3cccc(OC)c3N2[C@H]1c1ccccn1,96.6%
6,CNC(=O)c1cc(Oc2cccc3nc(Nc4ccc(Oc5ccccc5)cc4)ccc23)ccn1,67.8%
7,COc1ccc(-c2nc(N)ncc2Oc2ccccc2OC)c(O)c1,29.5%
8,CSc1nc2ncncc2[nH]1,116%
9,Nc1c2c(c(O)c3c1=C(CO)C=N3)=NCCS2=O (stereo unspecified),-27.7% (active)
10,CC(C)=CCc1cc2c(cc1O)C1=C(C(=O)C3=C(NCCS3(=O)=O)C1=O)C(C=C(C)C)O2 (stereo unspecified),54.5%
11,CC/C=C\C[C@H]1C/C=C2/C(=O)C=C[C@@H]2C/C=C\CCCC(=O)O1,-68.7% (active)
